Inconclusive results are not listed. Unmarked numbers belong to inactive results. Calls of active or inactive are those of the source. The call rests on the fitted dose curve; in most records, active means well fitted curve in the direction sought with a large enough effect; inconclusive means small, poorly fitted or top-dose-only effect, or another doubt; inactive means no such curve, though single readings can be large; an effect the other way counts as inactive or inconclusive.

This note sets out measurements from PubChem BioAssay (NCATS).

One assay concerns TAB165. The assay is described as follows: qHTS profiling for inhibitors of Plasmodium falciparum proliferation (AID 504749). Further: nearly all actives have a fitted effect of over 60% in size. Further: potency means the concentration at half of the fitted maximal effect. Particulars: P. falciparum in erythrocytes, SYBR Green DNA, 72 h; series mostly up to 28.7 µM. In a few lines:
(§1)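 Parasite proliferation within erythrocytes, 72 h exposure. Endpoint: SYBR Green I fluorescence after overnight lysis at room temperature. Controls: 0.29 uM artemisinin, DMSO.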
A general note: qHTS replaces the single test concentration by a dilution series.

The subject of the next assay is W2. The description is as above. Particulars: P. falciparum in erythrocytes, SYBR Green DNA, 72 h; series mostly up to 28.7 µM. In outline:
as §1

The subject of a further assay is CRL-7250. In words: Cytotoxic Profiling of Annotated Libraries Using Quantitative High-Throughput Screening (AID 1296008). Further: nearly all actives have a fitted effect of over 60% in size. On max response: on the % scale 0 is the no-effect control and ±100 the full control effect. Particulars: Five cell lines viability, CellTiter-Glo ATP luminescence, 48-72 h; max response: stronger effect = lower value. In a few lines:
(§2)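 Compounds were pin-transferred onto cells and incubated 48 or 72 hr at 37 degree Celsius, 95% humidity. CellTiter-Glo was added, plates sat 10 min at room temperature, then ATP-coupled luminescence was imaged as the viability read-out.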
In general terms: In ATP-based viability assays light output follows the ATP content of the culture.

In another assay the test system is HEK293. Described as above. Particulars: Five cell lines viability, CellTiter-Glo ATP luminescence, 48-72 h; max response: stronger effect = lower value. In outline:
as §2

Assay [1] concerns HaCat. The description is as above. Particulars: Five cell lines viability, CellTiter-Glo ATP luminescence, 48-72 h; max response: stronger effect = lower value. In outline:
as §2

Another assay concerns KB-3-1. The assay is described as above. Particulars: Five cell lines viability, CellTiter-Glo ATP luminescence, 48-72 h; max response: stronger effect = lower value. In outline: as §2
Assay [2] deals with NIH3T3. Described as above. The note with it: Five cell lines viability, CellTiter-Glo ATP luminescence, 48-72 h; max response: stronger effect = lower value. In a few lines: as §2
For assay [3], the system named is HACAT. The assay is described as follows: qHTS assay to identify novel small-molecules to repurpose for Merkel cell carcinoma treatment (AID 1296009). Further: nearly all actives have a fitted effect of over 60% in size. The note with it: MCC and control cell lines, CellTiter-Glo viability, 72 h; at 44.8 µM (top of the series) unless noted. In outline: (§3)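 qHTS format: cells treated with library compounds in DMSO across 8 (NPC) or 11 (MIPE) concentrations. Readout after 72 hr at 37 degree celsius was CellTiter-Glo luminescence.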

For another assay, the system named is HEK293T. The assay is described as above. The note with it: MCC and control cell lines, CellTiter-Glo viability, 72 h; at 44.8 µM (top of the series) unless noted. In outline:
as §3

The test system of another assay is MCC-13. The description is as above. The note with it: MCC and control cell lines, CellTiter-Glo viability, 72 h; series mostly up to 46 µM. In outline: as §3
Another assay relates to MKL-1. The description is as above. Particulars: MCC and control cell lines, CellTiter-Glo viability, 72 h; series mostly up to 46 µM. In outline:
as §3

Another assay deals with MKL-2. The description is as above. Particulars: MCC and control cell lines, CellTiter-Glo viability, 72 h; series mostly up to 46 µM. In a few lines:
as §3

For a further assay, the system named is UISO. Described as above. Particulars: MCC and control cell lines, CellTiter-Glo viability, 72 h; series mostly up to 46 µM. In outline: as §3
The test system of the next assay is WaGa. The description is as above. The note with it: MCC and control cell lines, CellTiter-Glo viability, 72 h; series mostly up to 46 µM. In outline: as §3
The next assay concerns C33A. The assay is described as follows: Primary qHTS to identify gynecologic anti-cancer compounds using libraries of approved drugs and bioactive compounds (AID 1345084). Further: on the % scale 0 is the no-effect control and ±100 the full control effect; nearly all actives have a fitted effect of over 55% in size. Particulars: Gynecologic cancer cell panel viability, ATPlite luminescence, 48 h; series mostly up to 57.5 µM. In outline: (§4)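 Cells, 1,000 per well, were allowed to settle for 16 h at 37 C before compound addition. Five concentrations were tested for 48 h, and viability was read by ATPlite luminescence after 15 min at room temperature.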

A further assay concerns CAOV3. The description is as above. Particulars: Gynecologic cancer cell panel viability, ATPlite luminescence, 48 h; series mostly up to 57.5 µM. In outline:
as §4

For the next assay, the system named is CASKI. The assay is described as above. The note with it: Gynecologic cancer cell panel viability, ATPlite luminescence, 48 h; series mostly up to 57.5 µM. In a few lines: as §4
A further assay has as its system Es-2. Described as above. Particulars: Gynecologic cancer cell panel viability, ATPlite luminescence, 48 h; series mostly up to 57.5 µM. In a few lines: as §4
A further assay relates to MCC-26. The assay is described as follows: qHTS assay to identify novel small-molecules to repurpose for Merkel cell carcinoma treatment (AID 1296009). Further: nearly all actives have a fitted effect of over 60% in size. The note with it: MCC and control cell lines, CellTiter-Glo viability, 72 h; series mostly up to 46 µM. In outline:
as §3

In assay [4] the test system is NIH3T3. The description is as above. Particulars: MCC and control cell lines, CellTiter-Glo viability, 72 h; at 44.8 µM (top of the series) unless noted. In outline:
as §3

`Nc1ccc(S(=O)(=O)NC(=O)c2ccccc2)cc1`: the Potency result with TAB165, in the assay on W2, in the assay on MCC-13, with MKL-1, in the assay with MKL-2 and in the assay with UISO was “inactive” throughout. The Potency result in the assay on WaGa, in the assay with C33A, in the assay on CAOV3, with CASKI and in the assay on Es-2 was “inactive” throughout. Further, the max response is -4.44% with CRL-7250, 18.9% in the assay on KB-3-1 and -0.704% in the assay with NIH3T3 [2]. In addition, the outcome in the assay on HEK293, in the assay with HaCat [1], with HACAT [3] and with HEK293T was inactive.
For `CN(C)CCN(Cc1ccccc1)c1ccccn1`, the Potency result in the assay on TAB165, in the assay with MCC-13, with MCC-26, in the assay with MKL-1, in the assay on MKL-2 and with UISO was “inactive” each time. Moreover, the Potency result in the assay with WaGa, in the assay with C33A, with CAOV3, in the assay on CASKI and in the assay on Es-2 was “inactive” each time. Also, the result with CRL-7250, in the assay on HEK293, in the assay on HaCat [1], in the assay with HACAT [3] and with HEK293T was inactive. The figures for the max response in the assay on KB-3-1 and in the assay on NIH3T3 [2] were -7.24% and 0.397%, respectively.
For the molecule `Cc1c(Cl)cccc1Nc1ccccc1C(=O)O`, the Potency result with TAB165, with MCC-13, in the assay with MKL-1, in the assay with MKL-2, in the assay with UISO and in the assay on WaGa was “inactive” each time. For the same molecule, the Potency result in the assay on C33A, in the assay on CAOV3, in the assay on CASKI and in the assay on Es-2 was “inactive” in each case. In addition, the Potency in the assay on W2 is 9.53 µM (active). The call with CRL-7250, with HEK293, in the assay on HaCat [1], with NIH3T3 [2], in the assay with HACAT [3] and with HEK293T was inactive. In the assay with NIH3T3 [4], the call was inactive. In addition, the max response with KB-3-1 is -2.57%.
For the molecule `CC1(C)OC(=O)NC1=O`, the Potency result in the assay with TAB165, in the assay with W2, in the assay with MCC-13, with MCC-26, in the assay on MKL-1 and with MKL-2 was “inactive” throughout. In addition, the Potency result in the assay on UISO, in the assay with WaGa, in the assay with C33A, with CAOV3, in the assay with CASKI and in the assay with Es-2 was “inactive” throughout. The max response was 4.73% in the assay with CRL-7250, 1.34% in the assay on KB-3-1 and 3.48% with NIH3T3 [2]. Besides, the outcome in the assay with HEK293, in the assay with HaCat [1], in the assay with HACAT [3] and in the assay on HEK293T was inactive.
With `CCCOC(=O)c1ccccc1`, the Potency entry in the assay on TAB165, with W2, with MCC-13, with MCC-26, with MKL-1 and in the assay on MKL-2 was “inactive” each time. The Potency entry in the assay on UISO, in the assay on WaGa, in the assay on C33A, with CAOV3, in the assay on CASKI and in the assay with Es-2 was “inactive” throughout. Also, the max response in the assay with CRL-7250 is -5.05%; with KB-3-1 it was -10.8%; in the assay on NIH3T3 [2], 2.42%. Also, the result with HEK293, in the assay with HaCat [1], with HACAT [3] and with HEK293T was inactive.
Turning to `C[C@H](N)[C@H](O)c1cccc(O)c1`, the Potency entry in the assay with TAB165, in the assay on W2, in the assay with MCC-13, in the assay with MCC-26, with MKL-1 and in the assay with MKL-2 was “inactive” each time. Also, the Potency entry in the assay on UISO, with WaGa, with C33A, with CAOV3, with CASKI and in the assay with Es-2 was “inactive” in each case. Besides, the figures for the max response with CRL-7250, in the assay on KB-3-1 and in the assay with NIH3T3 [2] were -3.27%, 1.71% and 1.91%, respectively. The outcome in the assay with HEK293, in the assay on HaCat [1], in the assay on HACAT [3] and with HEK293T was inactive.
